The record followed here is PubChem BioAssay (NCI).

This is part of a sample that, as a whole, favours compounds with a hit. Of some 83,000 tested, about 20% had one in any assay.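 Values shown are percent growth following 48 h exposure of cells in 96-well plates to a single concentration of compound; below 10 was considered active.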 A number with no mark means an inactive call. Active and inactive are the calls of the source.

Experiment in all cases: NCI-60 one-dose screen, 48 h (100 = growth as untreated, 0 = no growth, -100 = all killed)
Holding throughout (details): 10 µM unless noted

Test [1] concerns SK-MEL-2 melanoma.
The test system of test [2] is SN12C renal.
Test [3] has as its system UO-31 renal.
Test [4] has as its system ACHN renal.
Test [5] relates to CAKI-1 renal.
In test [6] the test system is A498 renal.
The test system of test [7] is CCRF-CEM leukemia.
Test [8] has as its system MOLT-4 leukemia.
Test [9] has as its system SR leukemia.
Test [10] has as its system RPMI-8226 leukemia.
Test [11] concerns OVCAR-8 ovarian.
Test [12] has as its system OVCAR-5 ovarian.
In test [13] the test system is OVCAR-4 ovarian.
The subject of test [14] is SK-OV-3 ovarian.
The test system of test [15] is IGROV1 ovarian.
The test system of test [16] is OVCAR-3 ovarian.
For test [17], the system named is NCI/ADR-RES ovarian.
The test system of test [18] is TK-10 renal.
Test [19] relates to HS 578T breast.

Take `COc1ccccc1CNCCCN1C(=O)c2ccc3c4c(ccc(c24)C1=O)C(=O)N(CCCNCCCCNCCCCN)C3=O`: the growth is -55.8% (active) in test [1]; 6.05% (active) in [2]; 8.57% (active) in [3]; 17.2% in test [4]; 64% in test [5]; 9.03% (active) in test [6]. For the same molecule, the growth in test [7] was 13.8%; in test [8], 11.3%; in [9] it was 2.93% (active); in test [10], 17.3%; in test [11], -18.2% (active); in test [12], 24.5%. The growth in test [13] is -33.8% (active); in test [14], 28%; in test [15], -57.8% (active); in test [16], 1.36% (active); in test [17], 62.2%.
Regarding `CC(C)C[C@H](NC(=O)[C@H](Cc1ccccc1)n1ccc(N2CCCCC2)cc1=O)B(O)O`, the growth is 2.84% (active) in test [1]; 26.7% in [2]; -37.2% (active) in test [3]; 16.9% in test [18]; 16.1% in [4]; -24.6% (active) in [6]. Also, the growth in test [7] is 1.97% (active); in test [8], -2.84% (active); in test [10], -10.5% (active); in test [11] it was 31.8%; in test [12] it was 39.3%; in test [13] it was 39.3%. Besides, the growth was 53.9% in test [14]; 46.2% in test [15]; -29.3% (active) in test [16]; 22% in test [19]; 90.3% in test [17].
For `COc1cccc(/C=C/c2c(C(=O)O)cccc2[N+](=O)[O-])c1OC`, the growth was 102% in test [1]; 103% in test [2]; 87.1% in [3]; 100% in test [4]; 94.2% in test [5]; 88.4% in [6]. Also, the growth is 101% in test [7]; 96.1% in [8]; 103% in test [9]; 107% in [10]; 110% in test [11]; 103% in test [12]. The growth is 113% in test [13], 88.2% in test [14], 102% in [16] and 109% in test [17].
`COc1cc(-c2nc(-c3nc4ccccc4[nH]3)cc3c2[nH]c2ccccc23)cc(OC)c1OC`: the growth in test [1] is 23.9%; in test [2], 40.4%; in [3], 24.3%; in [4] it was 51.4%; in test [5], 20%; in test [6] it was 44.8%. Also, the growth in [7] is 16.8%; in [8] it was 44.3%; in [9] it was 45.2%; in test [10], -4.95% (active); in test [11], 13.2%; in test [12], 88.8%. Besides, the growth in [13] is 59.5%; in test [14] it was 104%; in [15] it was 18.9%; in test [16], 31.7%; in test [19] it was 55.8%; in [17], 32.2%.
As for `CCN(CC)P(=O)(N(CC)CC)N(CCCSC/C=C(\C)CC/C=C(\C)CCC=C(C)C)CCCN1CCN(C)CC1`, the growth in test [1] is 118%; in [2], 92.9%; in test [3], 92.8%; in test [4] it was 119%; in [5], 89.9%; in test [6], 77.2%. Besides, the growth in test [7] is 87.2%; in test [8] it was 93.1%; in [9], 22.9%; in [10], 94.6%; in [11], 97.1%; in test [12], 103%. Besides, the growth in [13] is 92.5%; in test [14], 103%; in [15] it was 110%; in [16], 104%; in test [17] it was 106%.
For the molecule `COc1ccc(C(=O)c2cc(OC)c(OC)c(OC)c2)cc1/C=C/C(=O)c1ccc(OC)c(OC)c1`, the growth in test [1] is 20.9%; in [2] it was 42.3%; in test [3], 26.3%; in test [18] it was 63.8%; in test [4], 20.4%; in [6], 74.1%. In addition, the growth was 6.83% (active) in test [7]; 12.8% in test [8]; 3.96% (active) in [9]; 26.1% in [11]; 0.936% (active) in test [12]; 38.4% in test [14]. Also, the growth in [15] is 29.7%; in test [16], -22.1% (active); in test [19], 31.5%; in test [17] it was 19%.
As to `Nc1c(C(=O)c2ccc(F)cc2)sc2nc3c(cc12)CCCC3`, the growth in test [1] was 67.7%; in test [2], 82.5%; in test [3] it was 75.3%; in [4], 96.6%; in [5], 84.6%; in [7] it was 77.9%. Moreover, the growth in test [8] was 66.6%; in [9], 46.3%; in test [10], 77.6%; in test [11] it was 78.5%; in test [13], 83.9%; in test [14], 73.1%. Also, the figures for the growth in test [15], in test [16] and in test [17] were 77.1%, 87.6% and 44.8%, respectively.
Consider `COc1ccc(Cn2cc(COc3cc(/C=C/C(=O)c4cc(OC)c(OC)c(OC)c4)ccc3OC)nn2)cc1`, for which the growth is 87.1% in [1]; 51% in [2]; 37.8% in [3]; 64.6% in [4]; 17.5% in [5]; 81.4% in [6]. The growth was 2.56% (active) in test [7]; 82.3% in [8]; 5.65% (active) in test [9]; -2.32% (active) in test [10]; 46.6% in test [11]; 81.3% in test [12]. For the same molecule, the growth was 51% in test [13]; 72% in test [14]; 88.8% in test [15]; 54.3% in test [16]; 83.3% in [19]; 46.2% in test [17].
`COc1ccc(/C=C/C(=O)c2cc(OC)c(OC)c(OC)c2)cc1OCc1cn(Cc2ccc(F)cc2)nn1`: the growth in test [1] was 90%; in test [2], 29.2%; in test [3] it was 30.8%; in test [4], 57.9%; in test [5], 4.33% (active); in test [6], 78.7%. Further, the growth in [7] was 0.459% (active); in test [8] it was 58.1%; in [9], 3.34% (active); in [10], 1.66% (active); in [11] it was 15%; in [12] it was 50.4%. Also, the growth in test [14] is 76.6%; in [15] it was 85.9%; in test [16], 21.7%; in test [19] it was 82.6%; in test [17], 16.5%.
`Cc1ccc(C(=O)c2sc3nc4c(cc3c2N)CCCC4)c(C)c1`: the growth in test [1] was -13.7% (active); in [2], 44.1%; in test [3], 30.8%; in [4] it was 46.4%; in test [5] it was 7.6% (active); in test [6], -10.8% (active). In addition, the growth in [7] is 6.69% (active); in test [8], 21.8%; in test [9] it was 9.04% (active); in test [10], -12.3% (active); in test [11], 17.5%; in test [12], 47.2%. Besides, the growth in test [13] was 39.8%; in test [14], 19.9%; in test [15] it was 41.4%; in test [16], 12%; in test [17], 13.9%.
For `COc1ccc(OC)c(C(=O)c2oc3ccc(Br)cc3c2N)c1`, the growth in test [1] was -9.79% (active); in test [2] it was 39.4%; in [3], 27.5%; in test [4] it was 50.7%; in [5], 0.0162% (active); in test [6], -13.8% (active). Besides, the growth in [7] is 4.72% (active); in test [8], 19.4%; in test [9], 10.2%; in test [12], 45.5%; in [13], 49.4%; in [14] it was -6.27% (active). Moreover, the growth was 41.2% in test [15], 3.65% (active) in [16] and 15.1% in test [17].
As for `COc1cc(/C=C\c2cc(OC)c(OC)c(OC)c2)cc(N/C=C\C(=O)c2c[nH]c3ccccc23)c1OC`, the growth in [1] is 46.7%; in test [2] it was 70.8%; in [3] it was -93% (active); in [18], -43.4% (active); in test [4] it was -100% (active); in [6], 39.3%. The growth in test [7] is -57.3% (active); in [8], -29% (active); in test [9], -36.8% (active); in [10], -32.8% (active); in [11], 33.8%; in test [12] it was 35.3%. Besides, the growth is 40.5% in [15], -93.6% (active) in [16], 67.5% in [19] and 73.5% in test [17].
For the molecule `COc1ccc(C2CC(=O)Nc3c2c(C)nn3-c2nc3ccccc3[nH]2)cc1OC` (stereo not given), the growth in [1] was 77.8%; in test [2], 89.9%; in [3], 52.4%; in test [4] it was 85.2%; in [5], 72.8%; in test [6] it was 3.48% (active). Further, the growth in test [7] is 5.82% (active); in [8], -31.5% (active); in test [9], 32.8%; in test [10] it was 85.4%; in test [11], 62%; in test [12], 111%. Besides, the growth in test [13] was 62%; in [14], 17.7%; in [16], 83.2%; in test [17], 77.7%.
